# FLuc inh = qHTS Assay for Inhibitors of Firefly Luciferase; Luciferin 4-monooxygenase (Photinus pyralis), P08659; purified firefly luciferase, luminescence, 8 min; Potency, µM (titrated, usually from 57.1 µM), usual class: inhibitors; hit rate 2.2% among 72,000; also: nearly all actives have a fitted effect of over 40% in size
#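 Titration-based qHTS; buffer 50 mM imidazole pH 7.2, 50 mM KCl, 7 mM MgCl2, 10 uM ATP, 0.01% Tween 20, 0.05% BSA; luciferase/luciferin detector mix added after compound; 8 min, ambient; luminescence.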
# 15-hLO inh = qHTS Assay for Inhibitors of 15-hLO (15-human lipoxygenase); hit rate 1.4% among 74,000; AID 887, 2007; purified 15hLO-1, xylenol orange hydroperoxide absorbance; Potency, µM (doses to about 57.1 µM), usual class: inhibitors; also: nearly all actives have a fitted effect of over 55% in size
#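 Quantitative HTS in 25 mM Hepes pH 7.5 containing 0.01% Triton X-100: human 15hLO-1 at 40 nM, arachidonic acid at 50 uM, 6 min turnover. Product quantified via ferrous oxidation/xylenol orange, 573:405 nm absorbance ratio.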
# ERK AVP inh = qHTS Assay for Inhibitors of the ERK Signaling Pathway using a Homogeneous Screening Assay; hit rate 0.99% among 72,000; Potency, µM (top dose mostly 57.5 µM), usual class: inhibitors; HEK293-V1b, vasopressin-stimulated pERK AlphaScreen; also: nearly all actives have a fitted effect of over 55% in size
#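 Phosphorylated ERK1/2 detected via AlphaScreen bead proximity in lysates of V1b-expressing HEK293 cells given 25 nM vasopressin for 5 min after 30 min compound exposure (37 °C). AC50 from Hill equation; basal DMSO 0%, vasopressin 100%.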
# HSD17B inh = qHTS Assay for Inhibitors of HSD17B4, hydroxysteroid (17-beta) dehydrogenase 4. 3-hydroxyacyl-CoA dehydrogenase type-2 (Homo sapiens), Q99714. recombinant HSD17B10, NADH fluorescence kinetic. Potency, µM (highest dose often 57.1 µM), hits mostly inhibitors. hit rate 7.6% among 75,000;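 also: the protocol describes HADH2 (HSD17B10) and not the HSD17B4 of the title; nearly all actives have a fitted effect of over 70% in size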
#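 His-tagged E. coli-expressed HADH2 at 20 nM in 100 mM Tris-HCl pH 9.0 with 0.01 % Tween-20, preincubated 15 min with compound at room temperature. Reaction with 1 mM NAD+ and 90 uM beta-hydroxybutyryl coenzyme A; NADH fluorescence (360/450 nm) read kinetically over 4 min, last minus first point.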
# HADH2 inh = qHTS Assay for Inhibitors of HADH2 (Hydroxyacyl-Coenzyme A Dehydrogenase, Type II) | recombinant HADH2, NADH fluorescence, beta-hydroxybutyryl-CoA | Potency, µM (titrated, usually from 57.1 µM), hits mostly inhibitors | hit rate 3.4% among 73,000; also: nearly all actives have a fitted effect of over 60% in size
# Target sequence (Q99714 whole entry, looked up, one chain of several): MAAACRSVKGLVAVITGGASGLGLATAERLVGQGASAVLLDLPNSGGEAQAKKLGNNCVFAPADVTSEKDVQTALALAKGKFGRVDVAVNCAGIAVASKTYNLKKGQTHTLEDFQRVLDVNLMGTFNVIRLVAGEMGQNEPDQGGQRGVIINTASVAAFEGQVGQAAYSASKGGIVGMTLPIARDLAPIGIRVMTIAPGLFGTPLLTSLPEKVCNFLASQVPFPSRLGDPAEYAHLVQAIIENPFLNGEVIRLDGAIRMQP
#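 Buffer 100 mM Tris-HCl pH 9.0/0.01% Tween-20; HADH2 20 nM; NAD+ 1 mM; beta-hydroxybutyryl-CoA 90 uM (all final). 15 min cpd preincubation, RT.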
# PK Bst = Pyruvate Kinase; hit rate 1.2% among 51,000; Potency, µM; purified pyruvate kinase, luminescence ATP production; ribose 5-phosphate activator present at AC10; in the data active = potency below about 11 µM; inconclusive = mostly about 12 µM to 25 µM;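 the screen sought inhibitors and activators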
# A number is an active result; 0 = inactive; ? = inconclusive; - = no result given; ! = not active in a repeat; [ ] = dose if it differs, or a comment. Only some compounds are listed: those with a hit (about 11% of all), similar ones and a draw of the others. Unless noted, calls follow the shape of the dose curve; as a rule, active = well fitted curve in the direction sought with a large enough effect; inconclusive = small, poorly fitted or top-dose-only effect, or another doubt; inactive = no such curve, though single readings can be large; an effect the other way counts as inactive or inconclusive.
SMILES,FLuc inh,15-hLO inh,ERK AVP inh,HSD17B inh,HADH2 inh,PK Bst
CN[C@H](Cc1ccccc1)c1cccc(OC)c1O,0[11.4 µM],0[11.4 µM],0[11.5 µM],0[11.4 µM],0[11.4 µM],-
C[CH2][Hg][S]c1ccccc1C(=O)O,-,1.3µM,10µM,1µM,-,-
S=C(c1ccc(Cl)cc1)N1CCOCC1,0,0,0,0,16µM,-
O=C(Nc1ccc([As](=O)(O)O)cc1)Nc1cccc(Cl)c1Cl,0[11.4 µM],0[11.4 µM],0[11.5 µM],0[11.4 µM],0[11.4 µM],-
CC(C)[C@H]1C(=O)N2CCC[C@H]2[C@]2(O)O[C@](NC(=O)[C@@H]3C=C4c5cccc6[nH]cc(c56)C[C@H]4N(C)C3)(C(C)C)C(=O)N12,0,-,-,-,-,0
CC(C)COC(=O)c1ccccc1C(=O)OCC(C)C,-,0,0,0,0,-
CCCCn1c(N)c(C(=O)OCC2CCCO2)c2nc3ccccc3nc21 (centres undefined),0,0,0,25µM,0,0
CN(C)c1ccc(NC(=O)CN2C(=O)CN=C(c3ccccc3)c3ccccc32)cc1,0,0,0,0,0,0
CCCCC(CC)COC(=O)c1ccccc1C(=O)OCC(CC)CCCC (centres undefined),-,0,0,0,0,-
COCCOC(=O)c1c(N)n(Cc2ccccc2)c2nc3ccccc3nc12,0,0,0,32µM,32µM,0
COCCCn1c(N)c(C(=O)NCCC(C)C)c2nc3ccccc3nc21,0,0,0,32µM,?,0
CC1=C2[C@@H]3OC(=O)[C@H](C)[C@H]3CC[C@@]2(C)C=CC1=O,0[11.4 µM],-,-,-,0,-
CCCCCCn1c(N)c(C(=O)NCCN2CCOCC2)c2nc3ccccc3nc21,0,16µM,0,25µM,?,0
ClCBr,-,0,0,0,0,-
NC(=O)CI,0,32µM,0,?,16µM,-
NC(=O)c1cc(N2CC2)c([N+](=O)[O-])cc1[N+](=O)[O-],0,0,0,0,0,-
CCCCOC(=O)c1ccccc1N,-,0,0,32µM,20µM,-
C[C@@]12CC[C@H]3[C@@H](CC[C@H]4C[C@@H](O)CC[C@]43C)[C@H]1CC[C@@H]2C(=O)C[C@H](O)C(F)(F)F,0[11.4 µM],0[11.4 µM],0[11.5 µM],0[11.4 µM],0[11.4 µM],-
NC[C@@H](O)CSP(=O)(O)O,0[11.4 µM],0[11.4 µM],0[11.5 µM],0[11.4 µM],0[11.4 µM],-
COc1ccc2c(c1)CC1(CN2C)C(=O)NC(=O)N(CCc2ccccc2)C1=O (centres undefined),0,16µM,0,?,?,0
O=S(=O)(O)F,-,0,0,0,0,-
Nc1c(C(=O)NCc2ccco2)c2nc3ccccc3nc2n1Cc1ccc(F)cc1,0,-,-,-,-,0
Cc1c(OCC(F)(F)F)ccnc1CS(=O)c1nc2ccccc2[nH]1 (centres undefined),0,25µM!,0,?,?,0
O=C1CN=C(c2cccs2)c2c(sc3c2CCCC3)N1,0,16µM,0,0,0,0
CC1CCN2c3nc4ccccn4c(=O)c3CC3(C(=O)N(C)C(=O)N(C)C3=O)C2C1 (centres undefined),0,0,0,25µM,0,0
SMILES,FLuc inh,15-hLO inh,ERK AVP inh,HSD17B inh,HADH2 inh,PK Bst
CCOC(=O)c1c(N)n(Cc2ccco2)c2nc3ccccc3nc12,0,?,0,25µM,0,-
CCCCn1c(NC(=O)c2ccco2)c(C(=O)OCC)c2nc3ccccc3nc21,0,0,0,25µM,32µM,0
O=C(O)C(Cl)(Cl)Br,-,0,0,0,0,-
CC(=O)[O-].CC(=O)[O-].O.O.[Cd+2],-,-,0,0,?,-
OC[P+](CO)(CO)CO,-,0,0,0,0,-
CN(C)C1C(=O)C(C(N)=O)=C(O)[C@@]2(O)C(=O)C3=C(O)c4c(O)cccc4[C@](C)(O)C3C(O)C12 (some centres undefined),-,0,0,10µM,-,-
c1ccc2c(c1)[nH]c1ccccc12,-,0,0,?,25µM,-
C(=NCCN1CCOCC1)=NC1CCCCC1,0[11.4 µM],0[11.4 µM],0[11.5 µM],0[11.4 µM],0[11.4 µM],-
CCCC[N+]1(C)[C@@H]2CC(OC(=O)[C@@H](CO)c3ccccc3)C[C@H]1[C@H]1O[C@H]12 (some centres undefined),0,0,0,0,0,-
Clc1cccc2ccccc12,-,0,0,0,0,-
CC(C)c1ccc(C(O)(C(=O)O)c2ccc(C(C)C)cc2)cc1,0[11.4 µM],0[11.4 µM],0[11.5 µM],0[11.4 µM],0[11.4 µM],-

# Bioassay records (PubChem)
